Bioassay records: PubChem BioAssay, several laboratories
PrP UTR inh: inhibition of PrP 5' UTR reporter expression; 340,000 compounds, 0.35% hits; inhibition, % (concentration not given with the values); cell-based PrP 5' UTR mRNA reporter, plate reader; in the data active = inhibition above about 52%
PrPC surface inh: inhibitors of human cell surface prion protein PrPC, primary screen, cell-based, TR-FRET; TR-FRET read-out; inhibition, % at 13.8 µM; Major prion protein (Homo sapiens), P04156; 370,000 compounds, 0.43% hits; in the data active = inhibition above about 24%
BJeLR viability: MLPCN primary cell-based screen for lethality selective to Ras in HRASV12 cells; inhibition, % (no concentration beside the values); 300,000 compounds, 0.17% hits; BJeLR (HRASV12) viability, CellTiter-Glo ATP luminescence, 48 h; in the data active = inhibition above about 50%
SARS 3CLpro inh: SARS-CoV 3CLpro protease inhibitors, primary screen, biochemical, quenched FRET. AID 1706, 2009. 290,000 compounds, 0.14% hits. recombinant SARS-CoV 3CLpro, quenched FRET peptide cleavage. inhibition, % at 6 µM. Replicase polyprotein 1ab (Severe acute respiratory syndrome coronavirus), P0C6X7; in the data active = inhibition above about 12%
SSB-PriA inh: inhibitors of Klebsiella pneumoniae PriA binding to SSB C-terminal tail, primary screen, biochemical, AlphaScreen. PriA–SSB C-terminal tail interaction (Klebsiella pneumoniae). AlphaScreen SSBct-PriA binding, biotinylated peptide. inhibition, % at 33 µM. 430,000 compounds, 0.6% hits. AID 1272365, 2023; in the data active = inhibition mostly above about 37%, no sharp cut-off; inactive = mostly below about 20%
Each line names hits and unclear results; the compound was inactive in the other large screens. The list is not random: actives were taken first. Their share in the collection is about 1.2%.

O=[N+]([O-])c1ccc(Cl)cc1Sc1nc2ccccc2o1	SSB-PriA inh 49
COc1cccc(C2SCCN2C(=O)c2ccc(Br)o2)c1 (stereo not given)	none (no result: PrP UTR inh, PrPC surface inh, BJeLR viability, SARS 3CLpro inh)
NC(=NOC(=O)c1ccc(Cl)cc1)c1cccnc1	none (no result: PrP UTR inh, PrPC surface inh, BJeLR viability, SARS 3CLpro inh)
CC(C)(C)C1=Nn2c(nnc2-c2ccccn2)SC1	SSB-PriA inh 90
CCCCOc1ccc(-c2cc3c(SCc4cccc(C(F)(F)F)c4)nccn3n2)cc1	none (no result: PrP UTR inh, PrPC surface inh, BJeLR viability, SARS 3CLpro inh)
c1ccc(-c2nc(-c3ccco3)cs2)nc1	none
Cn1c(SCc2ccccn2)nnc1-c1cccn(C)c1=O	none (no result: PrP UTR inh, PrPC surface inh, BJeLR viability, SARS 3CLpro inh)
NS(=O)(=O)c1ccc(Nc2ccccc2)c([N+](=O)[O-])c1	none
OCCSc1nc(-c2ccccc2)nc2ccc(F)cc12	none
CC(=NNC(=O)c1cc(-c2cccs2)nc2ccccc12)c1ccccn1	SSB-PriA inh 85 (no result: PrP UTR inh, PrPC surface inh, BJeLR viability, SARS 3CLpro inh)
COc1cc2[nH]c3c(=O)n(CC(=O)NCCC(C)C)cnc3c2cc1OC	none (no result: PrP UTR inh, PrPC surface inh, BJeLR viability, SARS 3CLpro inh)
N=C1CCC(=N)c2c1c(O)c1ccccc1c2O	SSB-PriA inh 74 (no result: PrPC surface inh)
Cc1c(C(=O)NCc2cccnc2)sc2nc(-c3ccc(F)cc3)cn12	none
Cc1nc2sc(C)c(C)n2c(=O)c1NC(=O)C(c1ccccc1)c1ccccc1	none (no result: PrP UTR inh, PrPC surface inh, BJeLR viability, SARS 3CLpro inh)
COc1ccc(NC(=O)c2cc([N+](=O)[O-])ccc2O)cc1	PrP UTR inh 87
CCOc1ccccc1C1CC(=O)Nc2cc(C)c(C)cc21 (stereo not given)	none
Cc1ccc(C)c(NC(=O)CCC(=O)NNC(=O)C(c2ccccc2)c2ccccc2)c1	none
O=C(NCCCS(=O)(=O)N1CCN(c2ccccc2F)CC1)c1ccccc1Cl	none (no result: PrP UTR inh, PrPC surface inh, BJeLR viability, SARS 3CLpro inh)
N=C(N)c1ccc(N=Nc2c(O)ccc3c2[nH]c2ccccc23)cc1	SSB-PriA inh 82 (no result: BJeLR viability, SARS 3CLpro inh)
Cc1cc(C(=O)NNC(=O)Nc2ccc(Cl)cc2)no1	none
CCN(CC)C(=O)CSc1ccccc1[N+](=O)[O-]	none (no result: PrP UTR inh, PrPC surface inh, BJeLR viability, SARS 3CLpro inh)
Cc1cc2ncn(S(=O)(=O)N3CCCC3)c2cc1C	none (no result: PrP UTR inh, PrPC surface inh, BJeLR viability, SARS 3CLpro inh)
OC(COc1ccc(Cl)c2ccccc12)CN1CCN(c2ccc(F)cc2)CC1 (stereo not given)	none (no result: PrP UTR inh, PrPC surface inh, BJeLR viability, SARS 3CLpro inh)
CCN1C(=O)C(=Cc2cccc(OC)c2Oc2ccc([N+](=O)[O-])cc2[N+](=O)[O-])SC1=S	BJeLR viability 94 (no result: PrP UTR inh)
c1ccc(-c2nccc(-c3ccco3)n2)nc1	SSB-PriA inh 72
Nc1ccc(N2CCCCC2)cc1N1CCCCC1	SSB-PriA inh 63
COc1ccc(C(=O)NN=C(C)c2ccccn2)cc1OC	SSB-PriA inh 83 (no result: PrP UTR inh, PrPC surface inh, BJeLR viability, SARS 3CLpro inh)
CN1C/C(=C/c2ccncc2)C(=O)/C(=C/c2ccncc2)C1	BJeLR viability 72
O=C(CCl)N(c1ccccc1)c1ccccc1	none
CCOc1cc(/C=C2\CN(C)C/C(=C\c3ccc(O)c(OCC)c3)C2=O)ccc1O	BJeLR viability 61
CS(=O)(=O)N1CC(C(=O)N2CCN(C(=O)c3ccco3)CC2)C1	SSB-PriA inh 80 (no result: PrP UTR inh, PrPC surface inh, BJeLR viability, SARS 3CLpro inh)
CC(=NNC(=O)c1ccc(NS(=O)(=O)c2cccs2)cc1)c1ccccn1	SSB-PriA inh 39 (no result: PrP UTR inh, PrPC surface inh, BJeLR viability, SARS 3CLpro inh)
COc1ccc(Nc2ccc([N+](=O)[O-])cc2[N+](=O)[O-])cc1	SSB-PriA inh 43
CCC(=O)Nc1ccc2ncsc2c1	none (no result: PrP UTR inh, PrPC surface inh, BJeLR viability, SARS 3CLpro inh)
O=C(c1cc(-c2ccco2)on1)N1CCC(Oc2cccnn2)CC1	none (no result: PrP UTR inh, PrPC surface inh, BJeLR viability, SARS 3CLpro inh)
Nc1c(Cl)ncnc1NN=Cc1ccccn1	SSB-PriA inh 110 (no result: PrP UTR inh, PrPC surface inh, BJeLR viability, SARS 3CLpro inh)
CCOc1ccc(-c2cc(N)n(S(=O)(=O)c3ccc(OC)c(OC)c3)n2)cc1	none
c1ccc(-c2nnc(-c3ccco3)c(-c3ccco3)n2)nc1	SSB-PriA inh 114 (no result: PrP UTR inh, PrPC surface inh, BJeLR viability, SARS 3CLpro inh)
CCc1cccc(NC(=O)c2c(O)c3ccccc3[nH]c2=O)c1	none (no result: PrP UTR inh, PrPC surface inh, BJeLR viability, SARS 3CLpro inh)
CCc1ccc(CNCCc2c[nH]c3ccccc23)cc1	none
O=[N+]([O-])c1cc(Cl)ccc1Nc1ccccc1	SSB-PriA inh 89 (no result: PrPC surface inh)
O=C(COc1ccc2ccccc2c1)N[C@@H](C(=O)O)c1ccc(O)cc1	SSB-PriA inh 40
C=CCNC(=S)Nc1sc2c(c1C(=O)OCC)CC(C(C)C)OC2 (stereo not given)	SSB-PriA inh 60
O=c1cnnc(NN=Cc2ccccn2)[nH]1	SSB-PriA inh 71 (no result: PrP UTR inh, PrPC surface inh, BJeLR viability, SARS 3CLpro inh)
COc1ccc(NC(=O)c2c(-c3c(F)cccc3Cl)noc2C)cc1[N+](=O)[O-]	SSB-PriA inh 66 (no result: PrP UTR inh, PrPC surface inh, BJeLR viability, SARS 3CLpro inh)
CNc1nc(-c2ccccn2)nnc1-c1ccccc1	SSB-PriA inh 91
C(=NNc1nncc2ccccc12)c1ccccn1	SSB-PriA inh 51 (no result: PrP UTR inh, PrPC surface inh, BJeLR viability, SARS 3CLpro inh)
COc1ccccc1NC(=O)c1ccc(NC(=O)CN2CCCC2)cc1	SSB-PriA inh 47
O=C(COc1ccc2ccccc2c1)NNC(=O)Cc1ccccc1	none
COc1cc(NC(=O)Nc2cccc(Cl)c2)c(OC)cc1NC(=O)CN1CCCCC1	SSB-PriA inh 50
C(#Cc1ccccc1)C[N+]1(CC#Cc2ccccc2)CCCC1	none
CC(=O)c1c(N2CCOCC2)nc2ccc(Br)cc2c1-c1ccccc1	none
CC(=NNC(=O)c1ccccc1F)c1ccccn1	SSB-PriA inh 51 (no result: PrP UTR inh, PrPC surface inh, BJeLR viability, SARS 3CLpro inh)
O=C(CCSc1ccccc1)N1CCC(S(=O)(=O)Cc2ccco2)CC1	none (no result: PrP UTR inh, PrPC surface inh, BJeLR viability, SARS 3CLpro inh)
C(=N\Nc1nncc2ccccc12)/c1ccccc1	none
Cc1ccc(NS(=O)(=O)c2cccc3cccnc23)c(Cl)c1	none
CC(=O)Nc1ccc(NC(=O)c2cc([N+](=O)[O-])cc([N+](=O)[O-])c2)cc1	none
C/C(=N\NC(=O)c1ccc(F)cc1)c1ccccn1	BJeLR viability 106 (no result: SSB-PriA inh)
CCCCOc1ccc(C(=O)N2CCN(c3ccc(Nc4cccnc4)nn3)CC2)cc1	none (no result: PrP UTR inh, PrPC surface inh, BJeLR viability, SARS 3CLpro inh)
COc1ccc(C2=Nn3c(nnc3-c3ccccn3)SC2)cc1OC	SSB-PriA inh 83
